In the library only some 4.3% were active in any assay of this set; here they are far more common.
esBAF inh = SWI/SNF esBAF complex inhibition. mouse ES cells, Bmi1-luciferase knock-in reporter, 24 h; 100% = twice the neutral-well signal. AID 602393. reporter increase, % at 12.5 µM. hit rate 2% among 350,000; in the data active = activation above about 40%; inconclusive = no clear call, values can overlap the other calls;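 also: a rise in the Bmi1 reporter signal indicates esBAF inhibition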
MITF TRPM1 HTS = increases MITF-driven TRPM1 promoter luciferase signal | SK-MEL-5 TRPM1-promoter luciferase, 24 h; % of positive control, neutral wells = 0 | activation, % at 12.5 µM | hit rate 0.75% among 300,000 | AID 588334;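 active = mean activation of at least 80% with every replicate also reaching 80%; inconclusive = mean reaches 80% but some replicate falls short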
Wnt act = activates Wnt/beta-catenin signaling in a reporter cell assay; activator, plate reader; AID 743398; hit rate 1.2% among 300,000; activation, % at 9.35 µM; in the data active = activation above about 30%, passing the limit was not always enough; inconclusive = no clear call, values can overlap the other calls
FGF22 binding = FGF22 (human) thermal shift binding | Q9HCT0 | recombinant FGF22 thermal shift, SYPRO orange fluorescence; percent of sucrose octasulfate shift, DMSO zero | activity (Tm shift, normalised), % at 9.99 µM | hit rate 1.5% among 340,000;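 active = mean Tm shift, scaled 0 neutral to 100 positive control, at about 1.3% or above, every replicate too, limit read from the data; inconclusive = no clear call, values can overlap the other calls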
Target sequence (Q9HCT0 whole entry, looked up): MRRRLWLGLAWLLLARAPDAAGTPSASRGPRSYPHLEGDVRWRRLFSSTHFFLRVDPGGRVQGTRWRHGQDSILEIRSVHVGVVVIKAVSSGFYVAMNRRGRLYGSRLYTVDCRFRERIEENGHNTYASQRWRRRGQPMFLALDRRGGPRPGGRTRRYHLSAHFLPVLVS
AF4-AF9 inh = MLL-AF4/AF9 protein interaction inhibition. inhibition, % at 10 µM. hit rate 0.47% among 350,000. AlphaScreen, biotin-AF4 peptide binding to FLAG-AF9. P42568;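 active = every replicate reaching a set inhibition limit, whatever the replicate mean, cut at about 25% in these data; inconclusive = mean inhibition reaches that limit but some replicates miss it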
SMARCA2 activ = SMARCA2 function activation, primary screen; hit rate 1% among 370,000; MG213 cells, MMTV-luciferase reporter, dexamethasone, overnight; activation, % at 9.1 µM; in the data active = activation above about 7.8%
SMARCA2 conf = confirmation of SMARCA2 (BRM) function activators | shares compounds with SMARCA2 activ | MG213 cells, MMTV-luciferase with dexamethasone, luminescence, overnight; MG213 cells expressing E1A, Rb sequestered; DMSO wells 0%, reference activator 100% | activation, % at 9.1 µM | hit rate 30% among 3,500 | AID 652260;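 active = activation above its plate's cutoff, the mean activation of tested wells plus 3 SD, cut at about 7.9% in these data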
VP16 Luc act = GAL4-VP16 reporter activation counter-screen | shares compounds with SMARCA2 activ | AID 686939 | activation, % at 9.1 µM | hit rate 41% among 3,500 | HEK293 GAL4-VP16 pG5luc reporter, luciferase luminescence; scaled: DMSO wells 0%, SAHA wells 100%;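 active = activation above the solvent-only control well mean plus 3 SD, averaged across control plates, cut at about 5.2% in these data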
Hits are given with their value; i = inactive; ? = inconclusive; nt = no result shown.

SMILES	esBAF inh	MITF TRPM1 HTS	Wnt act	FGF22 binding	AF4-AF9 inh	SMARCA2 activ	SMARCA2 conf	VP16 Luc act
CN(C(=O)c1cc(-c2ccccc2)on1)C1CCCCC1	51	174	34	i	i	9.1	11	9.3
COc1cccc(N(CC(=O)N2CCN(C)CC2)S(=O)(=O)c2ccccc2)c1	i	i	i	i	i	8.6	i	i
Cc1cccc(-n2nnnc2SCC(=O)NCC2(N3CCOCC3)CCCCC2)c1C	i	i	i	i	i	i	nt	nt
COc1ccc(NC(=O)n2nc(OC(=O)c3cccs3)cc2N)cc1	?	i	i	i	i	9.1	i	i
CC1CCc2nn(CC(=O)NCCCN3CCCC3=O)cc2C1 (stereo not drawn)	i	nt	i	i	i	8.7	i	i
COc1ccc(-n2nc3cc(C)c(NC(C)=O)cc3n2)cc1	i	i	i	i	i	8.1	i	8.9
O=C(N[C@H]1C=C[C@H](CC(=O)N2CCN(c3ccccc3)CC2)O[C@@H]1CO)c1ccccc1	i	nt	nt	i	i	nt	nt	nt
C[C@@H]1CN([C@H](C)CO)C(=O)CCCn2cc(nn2)CO[C@@H]1CN(C)Cc1ccc2c(c1)OCO2	i	nt	nt	i	i	nt	nt	nt
Cc1ccccc1C(=O)N(C)[C@H]1C[C@H]2c3[nH]c4c(-c5ccccc5)cccc4c3CCN2C[C@H]1[C@H](C)O	nt	nt	nt	nt	nt	i	nt	nt
O=C(NC(=O)c1ccc(F)cc1)Nc1nc(-c2cccs2)cc(C(F)(F)F)n1	i	i	i	i	i	8.4	i	i
COc1ccc(-c2nc(N)ncc2-c2ccc(OC)c(OC)c2)c(O)c1	i	i	i	i	i	8.1	i	i
O=c1nc2c(O)cccn2c2c1c(=O)[nH]c1ccccc12	nt	i	i	i	i	i	nt	nt
CO[C@@H]1CN(C)C(=O)c2ccc(NC(=O)C3CCOCC3)cc2OC[C@@H](C)NC[C@@H]1C	i	nt	nt	i	nt	nt	nt	nt
C[C@@H]1CN([C@H](C)CO)C(=O)Cc2cc(NS(=O)(=O)c3cccs3)ccc2O[C@H]1CN(C)S(=O)(=O)c1cn(C)cn1	i	nt	nt	i	i	nt	nt	nt
Cc1nc(Nc2ccc(S(N)(=O)=O)cc2)sc1-c1ccccc1	i	i	i	i	i	i	nt	nt
CCOc1ccccc1OCCn1nnc2ccccc21	i	i	i	nt	nt	i	nt	nt
CCSc1nnc(NC(=O)c2csc(C)c2)s1	i	84.0	i	nt	nt	8.1	i	8.8
Cc1cc(=O)oc2cc(NC(=O)c3cc4ccccc4o3)ccc12	nt	nt	nt	nt	nt	i	nt	nt
COc1ccc(CN2CC3(CN(C(C)=O)C3)c3c([nH]c4cc(OC)ccc34)[C@H]2CO)cc1	nt	nt	nt	i	i	nt	nt	nt
CCN(CC(=O)Nc1c(F)cccc1F)C(=O)CCCOc1ccc(OC)cc1	i	i	i	i	i	i	nt	nt
O=C(COc1ccccc1)N1CCN(S(=O)(=O)c2ccc(Br)cc2)CC1	i	i	i	i	i	i	nt	nt
COc1ccc(Nc2nc(N)c([N+](=O)[O-])c(N3CCOCC3)n2)cc1	i	i	i	i	i	i	nt	nt
CCCC(=O)Nc1ccc2c(c1)OC[C@@H](C)N(Cc1ccc(-c3ccccn3)cc1)C[C@H](C)[C@@H](OC)CN(C)C2=O	i	nt	nt	i	i	nt	nt	nt
COC1C(CO)OC(n2c3c(Cl)cccc3c3c4c(c5c6cccc(Cl)c6[nH]c5c32)C(=O)NC4=O)C(O)C1O (stereo not drawn)	nt	i	i	nt	i	10	23	i
c1ccc(COc2ccc(OCCCN3CCCC3)cc2)cc1	nt	i	i	i	i	8.7	i	9.8
SMILES	esBAF inh	MITF TRPM1 HTS	Wnt act	FGF22 binding	AF4-AF9 inh	SMARCA2 activ	SMARCA2 conf	VP16 Luc act
C[C@H](CO)N1C[C@H](C)[C@H](CN(C)S(=O)(=O)c2ccc(F)cc2)OCCCC[C@H](C)Oc2ccc(NC(=O)Nc3ccc(F)cc3)cc2C1=O	i	nt	nt	i	nt	nt	nt	nt
O=C(CN1C(=O)S/C(=C/C=C/c2ccccc2)C1=O)Nc1ccc(C(=O)O)cc1	nt	i	i	i	i	12.2	i	i
CCOC(=O)Cc1c(C)nc2c(-c3ccccc3)c(C)nn2c1C	i	i	i	nt	nt	11.8	i	i
Cc1cccc(C(=O)Nc2ccc3c(c2)ncn3C)c1	i	125	i	i	i	12	8.3	19
Cc1ccccc1C(=O)OCCN1CCOCC1	nt	i	nt	nt	nt	8.3	i	i
COc1ccc(C(=O)N[C@H](C(=O)Nc2nc3ccccc3[nH]2)C(C)C)cc1	i	i	i	i	i	12.6	12.3	14.8
c1ccc(CC2CCN(c3ncnc4sccc34)CC2)cc1	nt	i	i	i	i	i	nt	nt
O=C(OCCN1CCOCC1)c1ccccc1Cl	i	i	i	i	i	i	nt	nt
COC(=O)C[C@H]1C[C@H]2c3cc(NC(=O)c4ccc5c(c4)OCO5)ccc3O[C@H]2[C@@H](CO)O1	i	nt	nt	i	i	nt	nt	nt
CO[C@@H]1CN(C)C(=O)c2cc(NC(=O)C3CCCCC3)ccc2OC[C@@H](C)N(Cc2nccs2)C[C@H]1C	i	nt	nt	i	i	nt	nt	nt
Cc1cc(=O)[nH]c(SC(C(=O)O)c2ccccc2)n1 (stereo not drawn)	i	i	i	nt	nt	i	nt	nt
COc1cc(/C=N/Nc2ccccn2)ccc1O	nt	i	37	i	i	9.6	i	10
COCC(=O)N1[C@@H](C#N)[C@H](c2ccc(C#CCC3CCCC3)cc2)[C@@H]1CO	i	nt	nt	i	i	nt	nt	nt
N#C/C(=C\c1ccccn1)c1nc2ccccc2s1	i	i	i	i	i	i	nt	nt
C[C@@H]1CN([C@@H](C)CO)C(=O)c2cc(NC(=O)CCC(F)(F)F)ccc2O[C@@H](C)CCCCO[C@H]1CN(C)S(=O)(=O)c1ccccc1	i	nt	nt	i	i	nt	nt	nt
Cc1ccc(-n2c(C)cc(-c3csc(N)n3)c2C)cc1	nt	i	i	nt	nt	11.6	i	i
CCOC(=O)N1CCN(c2c(N3CCC(N4CCCCC4)CC3)c(=O)c2=O)CC1	i	i	i	i	i	8.0	i	i
CCC(C)c1ccc(OCCN2CCCC2)cc1 (stereo not drawn)	i	i	i	nt	nt	9.2	i	i
COc1ccc(/C=C/C(=O)c2c(C)nc3ccccn23)cc1	69.4	nt	nt	nt	nt	9.7	i	10.1
O=C(COC(=O)c1cccc(O)c1)c1ccccc1	i	i	53	i	i	8.5	13	i
O=C(NCCCN1CCOCC1)c1ccc(Br)cc1	i	i	nt	nt	nt	i	nt	nt
CN1C(=O)c2cc(NC(=O)CC(F)(F)F)ccc2OC[C@H]2O[C@@H](CC(=O)NC3CCC3)CC[C@@H]21	i	nt	nt	i	i	nt	nt	nt
COc1ccc(-n2nc3ccccc3n2)cc1	i	i	i	nt	nt	i	nt	nt
C=CCNC(=O)/C(=C/c1cn(-c2ccccc2)nc1-c1cccc([N+](=O)[O-])c1)NC(=O)c1ccccc1	nt	i	nt	nt	nt	i	nt	nt
O=C(CCCc1ccncc1)c1ccccc1	nt	i	i	i	i	8.2	i	6.9
C[C@H](CO)N1C[C@H](C)[C@@H](CN(C)S(C)(=O)=O)Oc2ccc(NS(=O)(=O)c3ccc(F)cc3)cc2C1=O	i	nt	nt	nt	nt	nt	nt	nt

Screening results (PubChem)
